Experimental findings from PubChem BioAssay (NCATS) are described below.

Records with an inconclusive call do not appear. The source made the active and inactive calls. Calls follow the shape of the full dose curve.

Atrial natriuretic peptide receptor 1 (Homo sapiens), sequence (P16066 whole entry, looked up, the tested form may be a part): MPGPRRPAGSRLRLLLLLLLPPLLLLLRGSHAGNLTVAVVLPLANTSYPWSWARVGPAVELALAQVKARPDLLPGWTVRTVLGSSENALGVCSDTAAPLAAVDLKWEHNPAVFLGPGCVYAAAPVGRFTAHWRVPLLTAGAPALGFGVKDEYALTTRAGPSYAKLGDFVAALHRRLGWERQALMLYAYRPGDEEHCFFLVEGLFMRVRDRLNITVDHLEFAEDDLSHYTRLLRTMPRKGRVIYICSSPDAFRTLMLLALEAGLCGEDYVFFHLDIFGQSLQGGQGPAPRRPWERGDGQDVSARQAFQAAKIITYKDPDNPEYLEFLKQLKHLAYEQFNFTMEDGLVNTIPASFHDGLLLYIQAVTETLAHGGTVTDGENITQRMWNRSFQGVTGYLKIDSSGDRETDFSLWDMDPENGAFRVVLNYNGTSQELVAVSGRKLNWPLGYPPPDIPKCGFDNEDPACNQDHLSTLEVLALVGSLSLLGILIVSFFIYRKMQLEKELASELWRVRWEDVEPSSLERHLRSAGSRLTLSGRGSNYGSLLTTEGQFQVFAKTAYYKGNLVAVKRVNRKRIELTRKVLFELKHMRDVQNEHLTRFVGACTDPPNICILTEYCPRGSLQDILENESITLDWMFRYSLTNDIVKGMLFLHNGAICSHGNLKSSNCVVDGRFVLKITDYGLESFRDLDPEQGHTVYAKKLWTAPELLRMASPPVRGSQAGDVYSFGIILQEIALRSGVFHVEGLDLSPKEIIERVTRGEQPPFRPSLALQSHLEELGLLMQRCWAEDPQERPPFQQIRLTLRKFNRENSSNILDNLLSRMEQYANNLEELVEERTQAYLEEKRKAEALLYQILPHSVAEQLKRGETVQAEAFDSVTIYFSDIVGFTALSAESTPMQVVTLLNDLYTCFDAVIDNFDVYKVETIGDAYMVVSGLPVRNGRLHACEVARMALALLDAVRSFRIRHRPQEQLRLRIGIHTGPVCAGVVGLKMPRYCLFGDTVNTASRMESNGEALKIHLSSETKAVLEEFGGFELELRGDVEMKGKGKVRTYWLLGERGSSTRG

For this assay, the target named is Atrial natriuretic peptide receptor 1 (Homo sapiens) (UniProt P16066). The assay can be described thus: Natriuretic polypeptide receptor (hNpr1) antagonism - Pilot CMLD screen (AID 1347052). The conditions noted are these: HEK293 hNpr1 GloSensor cGMP luminescence, ANP-stimulated; series mostly up to 9.22 µM. As for the experimental part:
In order to identify small molecular compounds that inhibit the hNpr1 receptor we developed a high-throughput assay to measure inhibition of the guanylate cyclase activity of the receptor. cGMP production was measured using a circular permutated Firefly luciferase (FLuc) enzyme functionally linked to the cGMP binding domain of human phosphodiesterase 5 (GloSensor technology pGS-40F, (Fan, F. et al. 2008). The cGMP-sensor was expressed in human embryonic kidney 293 (HEK-293) cells and FLuc activity was measured after stimulation with hNrp agonist peptide. hNrp agonists activates the receptor's associated guanylyl cyclase (GC) domain producing cGMP which then binds to the GloSensor resulting in FLuc activation, the enzymatic activity of which can be measured as bioluminescence with addition of luciferin substrate.
This assay was initially piloted by testing with a small library of specialty compounds.
PROTOCOL TABLES (as described by Inglese J, Shamu CE and Guy RK. 2007)
SEQUENCE No. (e.g., 1, 2, 3, etc.); […] (e.g., Cells, Incubation, Reagent, etc.); VALUE and DESCRIPTION.
1. Cells. Seed 1500 HEK293 cGMP-sensor cells expressing hNpr1 per well in 4uL into Greiner 1536-well white/solid bottom high base, tissue culture-treated plates.
2. Incubation. Incubate plated cells at 37C in 5% CO2, 95% RH overnight.
3. Reagent. Add 1uL per well GloSensor reagent from Promega (2% final concentration) or CO2 independent media vehicle control to respective columns of Greiner 1536-well plates.
4. Incubation. Incubate plated cells at room temperature for 2 h, protect from light.
5. Compounds. Library compounds and A-71915 control added at 23 nL per well, transferred by Pin Tool.
6. Incubation. Incubate plated cells for 30 min. at room temperature, protect from light.
7. Detector. GloSensor baseline pre-read luminescence measured using CCD-based camera (Viewlux).
8. Compound. Add 1uL of hNppA peptide to 0.1 nM final concentration to stimulate hNpr1 or CO2 independent media as vehicle control.
9. Incubation. Incubate treated cells at room temperature for 20 min., protect from light.
10. Detector. GloSensor post-hNppA luminescence measured using CCD-based camera (Viewlux).
NOTES (numbers refer to Sequence numbers above)
1. HEK293 cells expressing hNpr1 and GIP/pGS-40F grown to 85-95% confluence (48-72 h) in T175 culture flasks (CO2 independent media supplemented with 10% FBS, 1% Pen/Strep antibiotics and 1 ug/mL puromycin). Trypsinize and harvest cells from T175 culture flasks and filter through 40 um cell strainer. Cells counted with Invitrogen Countess (30,000,000 - 50,000,000 cells/flask). Cells diluted to a final concentration of 375 cells/uL in CO2 independent media and a Millipore multidrop used to dispense 1500 cells per well (4uL/well) into 13 1536-well Greiner White/Solid bottom, high base tissue-culture treated (TC) plates and one Aurora 1536-well Black/Clear bottom, low base, TC plate (for visual inspection of cell health throughout the duration of the assay).
2. Cells incubated overnight at ambient temperature, 24 h. at 37C in 95% RH incubator protected from light, covered with metal lid with gas-exchange holes.
3. Prepare GloSensor Reagent (Promega): Reconstitute GloSensor luciferase substrate by adding 8.2mL Hepes buffer to 250mg substrate, mix well, protect from light and stored at -80C. Prepare a fresh 12% GloSensor solution in CO2 independent supplemented plating media (see above). Mix well and store at ambient temperature, protected from light. 1uL 12% GloSensor Luciferase Reagent added (2% final concentration) to respective columns of 13 x 1536-well Greiner plate with BioRaptr, 1uL CO2 independent plating media added to respective columns as vehicle control with BioRaptr.
4. Cells incubated for 2 h. at ambient temperature, protected from light with metal lid with gas-exchange holes.
5. A-71915 stock solution prepared (10 mM in DMSO). […]
As for `COC(=O)[C@@]1(C=C2c3ccc(F)cc3[C@@H](OC)[C@@H]2C)[C@@H]2Oc3ccccc3[C@@H]21`, the result was inactive.

On to `CCOC(=O)[C@@]12[C@@H]3[C@@H](CCN3C(=O)N[C@H]1c1ccccc1)C2(C)C`, for which the call was inactive.

For the compound `COC(=O)[C@@]1(C=C2c3ccc(F)cc3[C@@H](OC)[C@@H]2C)[C@@H]2c3ccccc3O[C@@H]21`, the compound was called inactive.

Consider `COC(=O)C1c2c(n(C)c3ccccc23)[C@H]2[C@@H](C)[C@H](OC)c3ccccc3[C@@H]12` (some centres not stated), for which the call was inactive.

Consider `COC(=O)C1=C2CCO[C@H]2[C@@H]2[C@@H](C)[C@H](OC)c3ccccc3[C@@H]12`, for which the outcome was inactive.

In the case of `CO[C@@H]1c2ccccc2[C@H]2C(C(=O)O)c3c(n(C)c4ccccc34)[C@H]2[C@H]1C` (some centres not stated), the outcome was inactive.

As for `CCOC(=O)[C@]12C[C@@H]3CCN(C(=O)N(C(C)=O)[C@@H]1c1ccccc1)[C@@H]32`, the compound was classed as inactive.

Turning to `COC(=O)C1=C2CCO[C@@H]2[C@H]2[C@@H](C)[C@H](OC)c3ccccc3[C@H]12`, the outcome was inactive.

With `CC(=O)[C@]12C[C@@H]3CCCN(C(=O)N[C@@H]1c1ccccc1)[C@@H]32`, the compound was called inactive.

As for `C=C1[C@@H]2CCN3C(=O)N[C@@H](c4ccccc4)[C@@]1(C(=O)OCC)C23` (some centres not stated), the compound was called inactive.

For the compound `CCOC(=O)[C@]12C[C@@H]3OCCN(C(=O)N[C@@H]1c1ccccc1)[C@@H]32`, the call was inactive.

Regarding `COC(=O)[C@@]1(C=C[C@@H](C)[C@H](OC)c2ccccc2Br)[C@@H]2Oc3ccccc3[C@@H]21`, the result was inactive.

For `COC(=O)C1=NN=C(C(=O)OC)[C@@]2(C)c3ccccc3NC12` (some centres not stated), the compound was classed as inactive.

Regarding `COC(=O)C12CC3=CCC4C(=O)N(c5ccccc5)C(=O)C4C3Cc3ccccc3[C@H]1CNC2=O` (some centres not stated), the outcome was inactive.

Regarding `C=C(C)C(=O)CP(=O)(OCC)OCC`, the call was inactive.

With `CC(=O)[C@]12[C@H](c3ccccc3)[C@@H]3CCN(C(=O)N[C@H]1c1ccccc1)[C@@]32C`, the compound was called inactive.

On to `CCOC(=O)[C@]12C[C@]3(OC)CCN(C(=O)N[C@@H]1c1ccccc1)[C@@H]32`, for which the outcome was inactive.

On to `COC(=O)[C@@H]1[C@@H](c2ccccc2)[C@H]2C(=O)c3c(OC)cc(OC)cc3O[C@@]12c1ccc(OC)cc1`, for which the call was inactive.

For `COC(=O)C1(C)C2CC(C)C(c3ccccc32)N1C(=O)C(F)(F)F` (configuration not stated), the compound was called inactive.

Consider `CC(=O)[C@]12C[C@]3(C)CCCN(C(=O)N[C@@H]1c1ccccc1)C32` (some centres not stated), for which the result was inactive.

Consider `COC(=O)[C@]12C[C@@H]3CCN(C(=O)N[C@@H]1c1ccccc1)[C@@]32C`, for which the outcome was inactive.

For the compound `CC(=O)[C@]12C[C@@H]3CCN(C(=O)N[C@@H]1c1ccccc1)[C@@]32C`, the result was inactive.

In the case of `CC(=O)[C@@]12C3[C@@H](CCN3C(=O)N[C@H]1c1ccccc1)[C@H]2c1ccccc1` (some centres not stated), the outcome was inactive.

Turning to `CCOC(=O)[C@]12C[C@]3(C)CCN(C(=O)N[C@@H]1c1ccccc1)[C@@H]32`, the compound was classed as inactive.

On to `CCC[C@]12CCN3C(=O)N[C@@H](c4ccccc4)[C@](C(=O)OCC)(C1)[C@H]32`, for which the outcome was inactive.

For the compound `COC(=O)C1=C2CCCO[C@H]2[C@@H]2[C@@H](C)[C@H](OC)c3ccccc3[C@@H]12`, the call was inactive.

For the compound `CCOC(=O)[C@@]12C3[C@@H](CCN3C(=O)N[C@@H]1c1ccccc1)[C@@H]2C` (some centres not stated), the compound was called inactive.

For the compound `COC(=O)[C@@]1(C=C2c3ccccc3[C@@H](OC)[C@@H]2C)[C@@H]2Oc3ccccc3[C@@H]21`, the compound was classed as inactive.

Consider `CCOC(=O)[C@]12C[C@]3(C)CCCN(C(=O)N[C@@H]1c1ccccc1)[C@@H]32`, for which the outcome was inactive.

Consider `COC(=O)[C@@]12Cc3ccccc3[C@H]1C[C@H](C)[C@@H](C)N2C(=O)C(F)(F)F`, for which the result was inactive.

`COC(=O)C1=C[C@H]([C@@H](C)[C@H](OC)c2ccccc2Br)[C@H]2[C@H]1c1ccccc1N2C`: the compound was classed as inactive.

Turning to `COC(=O)C1C2CC(C)C(c3ccccc32)N1C(=O)C(F)(F)F` (configuration not stated), the compound was classed as inactive.
